# Source: PubChem (SRMLSC)
# Abs 340nm = compounds absorbing at 340 nm; compound absorbance at 340 nm, fold over control; fold change at 10 µM; 65,000 tested, under 10 active; AID 708;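 active = at 10 µM dose, initial 340 nm absorbance at least 2 fold that of control wells; inactive = change under 2 fold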;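 also: initial absorbance extrapolated from kinetic A340 decline of NADH oxidation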
# MK inhibit = inhibitors of Streptococcus pneumoniae mevalonate kinase | purified MK, PK/LDH-coupled NADH absorbance 340 nm | inhibition, % at 10 µM | hit rate 0.48% among 65,000 | AID 555;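 active = ranked among the strongest by inhibition in the single 10 µM screen, a fixed top-ranked set picked for dose follow-up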
# NADH coupling = inhibition of NAD/NADH coupling enzymes, library profiling | coupled PK/LDH NADH assays, four targets | IC50, µM (titrated, usually from 10 µM), without a hit: at the top dose inhibition | hit rate 0.02% among 65,000 | AID 774;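 active = single-dose screening hits from any of four coupled enzyme assays that gave an IC50 when retested across doses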;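 also: the DPM-DC format reads NADH fluorescence rather than 340 nm absorbance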
# Autofluor 339 = intrinsic fluorescence of library compounds, ex339/em460 – biochemical, MLSMR library, data from DPM-DC assay, artefact control, profiling panel. compound autofluorescence, ex339/em460 nm, NADH buffer; stronger effect = higher value; 1 = no-compound wells, NADH background. fluorescence fold increase at 10 µM. hit rate 5.5% among 65,000. AID 709;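 active = at 10 µM, mean starting fluorescence two-fold or more over control wells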;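 also: signal is the first read of a kinetic run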
# PMK inhibit = blocks S. pneumoniae phosphomevalonate kinase; inhibition, % at 10 µM; AID 539; purified PMK, PK/LDH-coupled NADH absorbance 340 nm; hit rate 0.49% among 65,000;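 active = top-ranked compounds by inhibition in the single 10 µM screen, taking a fixed number of the strongest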;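 also: 0% = full reaction with DMSO carrier and 100% = background rate without enzyme reaction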
# Spn DPM-DC inh = blocks S. pneumoniae diphosphomevalonate decarboxylase. purified DPM-DC, PK/LDH coupled NADH fluorescence. AID 556. hit rate 0.49% among 65,000. calls only at 10 µM;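 active = the 320 compounds with the highest percent inhibition in the single-dose primary screen, excluding strongly autofluorescent ones, cut at about 32% in these data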;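 also: kinetic rate of NADH fluorescence loss reporting ADP formed by the decarboxylase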
# The depositor's hits bear a star; i = inactive; . = no result shown; + = active, no number. Compounds with a hit are over-represented: about 6.8% of the library has one in this group of screens.
SMILES,Abs 340nm,MK inhibit,NADH coupling,Autofluor 339,PMK inhibit,Spn DPM-DC inh
O=C(Cc1ccccc1)Nc1ccc2oc(-c3ccncc3)nc2c1,1.07,8.0,5.0%,3.86*,2.0,.
COc1ccc(-c2cn3c(C)c(C(=O)NCc4ccc5c(c4)OCO5)sc3n2)cc1,1.03,0.0,8.0%,1.07,24.0,i
COC(=O)c1[nH]c2cccc(OC)c2c1NC(=O)CCN1CCC(C)CC1,1.14,0.0,8.0%,1.96,15.0,i
CC1CCc2sc3ncn4nc(C(=O)NCc5ccco5)nc4c3c2C1 (configuration not stated),1.02,9.0,12.0%,2.02*,8.0,i
CC1Cc2ccccc2N1C(=O)CCn1c(=O)sc2ccccc21 (configuration not stated),1.02,2.0,3.0%,1,8.0,i
CCCC(=O)Nc1cccc(NC(=O)CN2CCN(c3ccccc3OC)CC2)c1,1,4.0,3.0%,1.03,27.0*,i
Cc1ccc2cc(CCNC(=O)C(C)(C)C)c(=O)[nH]c2c1,1.07,0.0,2.0%,1.19,7.0,i
FC(F)(F)c1cc(-c2ccco2)nc(-n2cnc3ccccc32)n1,1.07,8.0,11.0%,2.7*,16.0,i
Cc1nn(Cc2ccccc2)c(C)c1NC(=O)CSc1nnc(-c2cc(Cl)ccc2O)n1C,1.05,8.0,3.0%,1.1,0.0,i
O=C1CC(c2cccnc2)c2cc3c(cc2N1)OCO3 (configuration not stated),1,12.0,5.0%,1.08,10.0,+
O=C(c1ccc(CSCc2ccccc2F)o1)N1CCN(c2ccc(N3CCOCC3)nn2)CC1,0.98,2.0,4.0%,2.37*,10.0,.
CC(C)n1c(=NC(=O)c2ccco2)c(C#N)cc2c(=O)n3ccccc3cc21,1.01,2.0,2.0%,2.93*,9.0,.
CCCn1c2ccccc2c2nc3ccccc3nc21,1.13,0.0,0.0%,2.37*,0.0,i
COc1ccc(C2C(=O)N(C3CCCCC3)CC(=O)N2CCc2ccccc2)cc1OC (configuration not stated),1.01,0.0,9.0%,1,26.0*,i
Cc1ccc(-c2nc(C#N)c(NCc3cccc4c3OCO4)o2)cc1,1.06,3.0,1.0%,2.64*,0.0,i
O=S(=O)(Nc1cccc2ncccc12)c1cccs1,0.99,0.0,6.0%,1.11,16.0,+
COc1ccc2cc3cc(C(=O)N4CCN(Cc5ccc6c(c5)OCO6)CC4)oc3nc2c1,1.06,1.0,8.0%,5.03*,14.0,.
O=C(Oc1ccc2c3c(c(=O)oc2c1)CCCC3)c1ccco1,1.03,7.0,4.0%,2.21*,0.0,.
CCOC(=O)C1=C(NC(=O)c2ccc(Br)o2)Nc2ccccc2N=C1,1.14,33.0,29.0%,1.21,36.0*,i
Cn1c(=O)c2nc(-c3ccccc3)oc2c2ccccc21,1.05,2.0,5.0%,5.01*,8.0,.
CCCOc1ccc(-c2nnn(CC(=O)Nc3cccc(C(=O)OC)c3)n2)cc1,1,2.0,3.0%,1,26.0*,i
O=C(O)c1ccc(S(=O)(=O)NC2CCCc3ccccc32)cc1 (configuration not stated),1.01,0.0,6.0%,1.11,17.0,i
COc1ccc2[nH]c(=O)c(CN(Cc3nnnn3Cc3ccccc3)CC3CCCO3)cc2c1 (configuration not stated),1.08,10.0,10.0%,2.14*,10.0,i
COc1ccc(-c2nc(NC(=O)CSc3nnc(C)s3)ns2)cc1,1.06,7.0,13.0%,2.78*,2.0,i
COC(=O)c1cc(OC)c(OC)cc1NC(=O)c1c(-c2ccccc2Cl)noc1C,1.07,7.0,2.0%,1.17,0.0,i
SMILES,Abs 340nm,MK inhibit,NADH coupling,Autofluor 339,PMK inhibit,Spn DPM-DC inh
CSc1ccc(-c2cc(=O)c3ccccc3o2)cc1,1.06,0.0,3.0%,2.89*,14.0,.
CCCc1c(OCCCCc2nn[nH]n2)ccc(C(C)=O)c1O,0.97,7.0,2.0%,1.02,11.0,i
O=C1Nc2ccc(NS(=O)(=O)c3cccs3)c3cccc1c23,1.04,2.0,3.0%,1.06,8.0,i
CCOc1ccc(Nc2oc(-c3cccs3)nc2C#N)cc1,1.15,3.0,2.0%,3.04*,0.0,.
COc1cc(-c2nnc3sc(-c4cccs4)nn23)cc(OC)c1OC,1.07,8.0,3.0%,1.17,2.0,i
CCCC1Cc2nc(N3CCCCC3)c(C#N)cc2CO1 (configuration not stated),1.03,9.0,10.0%,3.57*,10.0,.
O=c1[nH]c2cc3c(cc2cc1CN(Cc1ccccc1)Cc1nnnn1Cc1ccco1)OCCO3,1.03,6.0,10.0%,2.47*,2.0,i
CC(C(=O)NC1CCCC1)N(C(=O)c1snc(C(N)=O)c1N)c1ccc2c(c1)OCCO2 (configuration not stated),1.07,8.0,6.0%,1.25,10.0,i
O=C(OCc1nnc(-c2ccccc2)o1)c1ccc2c(c1)OCCO2,0.99,0.0,5.0%,1.05,16.0,i
COc1ccc(C)cc1NCc1cccc(OC)c1OC,1.01,47.0*,6.0%,1,0.0,i
Cc1ccc(Cc2c(C)nc3c(C(=O)O)cnn3c2C)cc1,0.99,3.0,5.0%,1.63,16.0,i
COc1ccc(CC(NC(C)=O)C(=O)NC2CCN(c3nc(C)cc(C)c3C#N)CC2)c(OC)c1 (configuration not stated),1.02,31.0,3.0%,2.01*,0.0,i
CC(=O)c1cccc(NC(=O)NC(C)c2ccncc2)c1 (configuration not stated),1.03,0.0,1.0%,1.11,3.0,i
COCC(=O)Nc1nc2n(n1)C(c1ccc(OC)cc1)CC(c1ccc(OC)cc1)N2 (configuration not stated),1.04,6.0,4.0%,1.96,0.0,i
COCCCNC(=O)C1CCN(S(=O)(=O)N(CC(C)C)CC(C)C)CC1,1.02,1.0,3.0%,1.11,8.0,i
CCCN1CCN(C(=O)c2cccc3c2C(=O)N(CCOC)C3)CC1,1.03,7.0,3.0%,1.1,3.0,i
Cc1sc2ncnc(Sc3nnnn3-c3ccccc3)c2c1C,1.02,8.0,12.0%,3.37*,8.0,i
COC(=O)CC(=O)CSc1nc(C)cc(C)c1C#N,1.09,2.0,5.0%,3.77*,8.0,.
COc1ccc(-c2nnc(SCC(=O)N3CCOCC3)o2)cc1,1.01,1.0,1.0%,1.17,3.0,i
CCOc1ccc(OCC)c(NC(=O)CN2CCN(c3cccc(C)c3)CC2)c1,1.08,71.0*,24.0%,1.06,0.0,i
COc1ccc2nc(SCC(=O)N3CCCCCC3)c(C#N)cc2c1,1.02,12.0,8.0%,1.31,4.0,i
